From article PMC7862700, “An all-to-all approach to the identification of sequence-specific readers for epigenetic DNA modifications on cytosine”

How the values were obtained:
Assay in all cases: DAPPL (digital affinity profiling via proximity ligation, sequencing); 10 mM Tris-HCl pH 7.5, 50 mM NaCl, 1 mM DTT, 4% glycerol, room temperature, 30 min; GST-TFs on glutathione beads, 16-mer random dsDNA library, 0.1% formaldehyde crosslink after washing; high values mean tight binding
FEV = target: T1, FEV (Homo sapiens, UniProt Q99581 1-238); conditions: protein: recombinant; tags: N-terminal GST; dsDNA, one strand shown
T1 sequence: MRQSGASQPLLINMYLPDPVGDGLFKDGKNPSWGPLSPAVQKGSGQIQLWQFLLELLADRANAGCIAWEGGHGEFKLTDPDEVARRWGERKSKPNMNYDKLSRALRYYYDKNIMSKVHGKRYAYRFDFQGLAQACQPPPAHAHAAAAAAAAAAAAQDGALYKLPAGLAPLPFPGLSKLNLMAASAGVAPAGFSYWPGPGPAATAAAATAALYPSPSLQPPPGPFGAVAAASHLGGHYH
How it was run: (§1)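 Each value of binding signal is a hexamer's read frequency for a factor divided by the same hexamer's frequency in the tag-only sample. Barcoded, bead-captured GST fusions of human transcription factors made in yeast were pooled with that sample and incubated with 200 nmole of a random double-stranded 16-mer DNA library in Tris/NaCl/DTT/glycerol buffer at room temperature for 30 min. Washing, 0.1% formaldehyde crosslinking, proximity ligation, PCR and Illumina NextSeq500 sequencing followed.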

ETV5 = ETV5 (Homo sapiens, UniProt P41161 1-510); conditions: protein: recombinant; tags: N-terminal GST; dsDNA, one strand shown
Chain of ETV5 (P41161 whole entry): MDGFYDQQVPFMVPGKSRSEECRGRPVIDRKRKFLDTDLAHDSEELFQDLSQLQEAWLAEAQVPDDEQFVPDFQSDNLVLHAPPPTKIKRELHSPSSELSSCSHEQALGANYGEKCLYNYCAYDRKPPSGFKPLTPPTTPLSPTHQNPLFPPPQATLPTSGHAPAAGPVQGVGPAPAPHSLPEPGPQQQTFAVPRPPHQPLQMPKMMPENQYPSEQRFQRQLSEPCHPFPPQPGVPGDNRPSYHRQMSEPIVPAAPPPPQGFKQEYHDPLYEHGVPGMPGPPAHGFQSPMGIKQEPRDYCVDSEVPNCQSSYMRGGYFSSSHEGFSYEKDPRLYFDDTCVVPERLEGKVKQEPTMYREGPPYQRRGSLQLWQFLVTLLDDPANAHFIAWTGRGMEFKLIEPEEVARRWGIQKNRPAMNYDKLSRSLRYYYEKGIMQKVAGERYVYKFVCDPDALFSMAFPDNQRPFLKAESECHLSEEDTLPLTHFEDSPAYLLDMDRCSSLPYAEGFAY
How it was run: as §1

HSF1 = HSF1 (Homo sapiens, UniProt Q00613 1-529); conditions: protein: recombinant; tags: N-terminal GST; chain copies: 3; dsDNA, one strand shown
Chain of HSF1 (Q00613 whole entry): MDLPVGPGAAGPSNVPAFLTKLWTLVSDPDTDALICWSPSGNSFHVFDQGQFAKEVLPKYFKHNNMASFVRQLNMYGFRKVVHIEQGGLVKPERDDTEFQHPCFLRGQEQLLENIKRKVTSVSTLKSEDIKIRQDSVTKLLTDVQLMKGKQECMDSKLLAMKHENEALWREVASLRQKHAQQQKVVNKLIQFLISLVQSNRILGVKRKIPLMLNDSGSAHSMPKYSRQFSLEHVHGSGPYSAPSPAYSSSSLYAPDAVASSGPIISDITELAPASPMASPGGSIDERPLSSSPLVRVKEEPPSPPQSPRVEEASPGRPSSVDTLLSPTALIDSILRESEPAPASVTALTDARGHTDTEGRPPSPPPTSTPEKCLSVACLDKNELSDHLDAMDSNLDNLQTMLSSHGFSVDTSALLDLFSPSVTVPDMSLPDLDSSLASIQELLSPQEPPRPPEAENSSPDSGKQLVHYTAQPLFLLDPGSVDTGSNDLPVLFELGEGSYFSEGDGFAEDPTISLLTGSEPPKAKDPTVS
How it was run: as §1

SPIC = target: T2, SPIC (Homo sapiens, UniProt Q8N5J4 1-248); conditions: protein: recombinant; tags: N-terminal GST; dsDNA, one strand shown
T2 sequence: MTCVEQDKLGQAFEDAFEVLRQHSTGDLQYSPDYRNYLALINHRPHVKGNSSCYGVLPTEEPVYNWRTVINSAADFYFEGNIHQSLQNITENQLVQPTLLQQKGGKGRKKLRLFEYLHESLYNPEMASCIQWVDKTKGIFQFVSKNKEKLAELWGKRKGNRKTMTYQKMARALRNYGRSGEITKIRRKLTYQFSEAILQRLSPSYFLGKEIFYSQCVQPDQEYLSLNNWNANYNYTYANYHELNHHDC
How it was run: as §1

ELF4 = ELF4 (Homo sapiens, UniProt Q99607 1-663); conditions: protein: recombinant; tags: N-terminal GST; dsDNA, one strand shown
Chain of ELF4 (Q99607 whole entry): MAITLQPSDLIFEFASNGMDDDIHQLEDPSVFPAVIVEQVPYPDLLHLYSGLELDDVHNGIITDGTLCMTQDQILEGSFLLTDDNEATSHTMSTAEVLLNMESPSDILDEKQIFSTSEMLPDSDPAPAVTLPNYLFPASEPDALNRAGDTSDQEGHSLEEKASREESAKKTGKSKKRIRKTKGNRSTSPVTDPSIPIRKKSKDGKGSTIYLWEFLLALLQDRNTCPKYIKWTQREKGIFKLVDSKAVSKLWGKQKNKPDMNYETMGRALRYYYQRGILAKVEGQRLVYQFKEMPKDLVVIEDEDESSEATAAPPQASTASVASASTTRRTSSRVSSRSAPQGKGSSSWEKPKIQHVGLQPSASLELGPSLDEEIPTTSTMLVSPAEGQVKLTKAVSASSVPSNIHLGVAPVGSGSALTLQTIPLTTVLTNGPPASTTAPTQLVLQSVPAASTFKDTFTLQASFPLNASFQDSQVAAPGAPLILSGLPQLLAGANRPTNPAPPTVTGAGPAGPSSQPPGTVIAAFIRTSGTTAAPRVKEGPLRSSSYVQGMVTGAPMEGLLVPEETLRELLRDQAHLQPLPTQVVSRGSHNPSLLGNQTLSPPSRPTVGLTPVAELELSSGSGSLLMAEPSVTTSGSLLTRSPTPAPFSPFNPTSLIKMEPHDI
How it was run: as §1

ELK4 = target: T3, ELK4 (Homo sapiens, UniProt P28324-2 1-405); conditions: protein: recombinant; tags: N-terminal GST; dsDNA, one strand shown
T3 sequence: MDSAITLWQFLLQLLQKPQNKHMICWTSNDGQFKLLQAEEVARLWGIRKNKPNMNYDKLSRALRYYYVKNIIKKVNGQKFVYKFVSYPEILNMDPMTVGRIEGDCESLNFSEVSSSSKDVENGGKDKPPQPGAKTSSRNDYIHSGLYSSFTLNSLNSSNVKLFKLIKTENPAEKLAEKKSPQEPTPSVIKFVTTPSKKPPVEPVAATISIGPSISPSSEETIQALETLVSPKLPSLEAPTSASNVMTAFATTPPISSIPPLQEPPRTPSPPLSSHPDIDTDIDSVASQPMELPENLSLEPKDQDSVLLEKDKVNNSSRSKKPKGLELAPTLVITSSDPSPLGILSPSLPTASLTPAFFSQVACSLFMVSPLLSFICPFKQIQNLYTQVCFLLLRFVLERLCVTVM
How it was run: as §1

ETV2 = target: T4, ETV2 (Homo sapiens, UniProt O00321 1-342); conditions: protein: recombinant; tags: N-terminal GST; dsDNA, one strand shown
T4 sequence: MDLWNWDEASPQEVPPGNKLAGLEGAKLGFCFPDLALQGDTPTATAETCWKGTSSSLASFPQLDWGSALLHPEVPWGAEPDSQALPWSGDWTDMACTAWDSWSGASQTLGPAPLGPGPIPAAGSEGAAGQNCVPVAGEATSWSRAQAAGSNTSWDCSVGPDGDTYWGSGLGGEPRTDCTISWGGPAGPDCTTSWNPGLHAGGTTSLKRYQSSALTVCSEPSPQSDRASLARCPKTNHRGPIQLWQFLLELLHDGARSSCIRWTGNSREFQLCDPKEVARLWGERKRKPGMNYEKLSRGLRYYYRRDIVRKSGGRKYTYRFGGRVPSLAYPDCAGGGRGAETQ
How it was run: as §1

ELF3 = target: T5, ELF3 (Homo sapiens, UniProt P78545 1-371); conditions: protein: recombinant; tags: N-terminal GST; dsDNA, one strand shown
T5 sequence: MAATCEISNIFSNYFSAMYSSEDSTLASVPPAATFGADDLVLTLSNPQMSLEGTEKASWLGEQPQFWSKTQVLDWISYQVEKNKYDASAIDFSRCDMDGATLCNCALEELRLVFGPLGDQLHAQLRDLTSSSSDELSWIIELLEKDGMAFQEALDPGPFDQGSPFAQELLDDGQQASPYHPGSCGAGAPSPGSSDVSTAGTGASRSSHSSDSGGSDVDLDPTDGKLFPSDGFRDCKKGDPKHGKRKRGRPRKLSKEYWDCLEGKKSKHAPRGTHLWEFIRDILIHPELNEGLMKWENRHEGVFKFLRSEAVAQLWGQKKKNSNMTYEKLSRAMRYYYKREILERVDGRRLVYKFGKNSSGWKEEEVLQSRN
How it was run: as §1

CRX = CRX (Homo sapiens, UniProt O43186 1-299); conditions: protein: recombinant; tags: N-terminal GST; dsDNA, one strand shown
Chain of CRX (O43186 whole entry): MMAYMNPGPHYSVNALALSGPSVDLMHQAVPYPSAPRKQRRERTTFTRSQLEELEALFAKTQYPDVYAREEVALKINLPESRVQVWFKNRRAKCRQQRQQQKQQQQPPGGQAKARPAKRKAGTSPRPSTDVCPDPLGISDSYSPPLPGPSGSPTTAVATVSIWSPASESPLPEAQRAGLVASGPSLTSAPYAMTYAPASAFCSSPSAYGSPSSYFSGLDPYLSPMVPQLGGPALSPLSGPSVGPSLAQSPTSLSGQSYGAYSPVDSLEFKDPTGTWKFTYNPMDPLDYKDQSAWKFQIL
How it was run: as §1

ETV1 = ETV1 (Homo sapiens, UniProt P50549 1-477); conditions: protein: recombinant; tags: N-terminal GST; dsDNA, one strand shown
Chain of ETV1 (P50549 whole entry): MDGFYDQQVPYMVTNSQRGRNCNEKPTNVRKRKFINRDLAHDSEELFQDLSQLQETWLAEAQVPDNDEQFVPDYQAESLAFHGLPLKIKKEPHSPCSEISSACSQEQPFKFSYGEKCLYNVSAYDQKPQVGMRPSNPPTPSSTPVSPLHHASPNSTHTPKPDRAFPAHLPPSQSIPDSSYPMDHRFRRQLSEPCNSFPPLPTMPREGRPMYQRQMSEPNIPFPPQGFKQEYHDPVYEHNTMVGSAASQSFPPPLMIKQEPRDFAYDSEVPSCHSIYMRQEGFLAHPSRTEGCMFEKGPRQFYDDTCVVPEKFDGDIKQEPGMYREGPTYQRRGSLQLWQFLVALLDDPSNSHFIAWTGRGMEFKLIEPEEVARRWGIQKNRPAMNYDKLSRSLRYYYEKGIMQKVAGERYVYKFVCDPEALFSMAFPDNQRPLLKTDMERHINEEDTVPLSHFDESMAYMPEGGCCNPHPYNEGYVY
How it was run: as §1

Sequence: AATTGT
- binding signal (FEV): 1.25 fold enrichment (6-mer frequency, TF over GST control)
- binding signal (ETV5): 1.2 fold enrichment (6-mer frequency, TF over GST control)
- binding signal (HSF1): 1.18 fold enrichment (6-mer frequency, TF over GST control)
- binding signal (SPIC): 1.26 fold enrichment (6-mer frequency, TF over GST control)
- binding signal (ELF4): 1.29 fold enrichment (6-mer frequency, TF over GST control)
- binding signal (ELK4): 1.14 fold enrichment (6-mer frequency, TF over GST control)
- binding signal (ETV2): 1.33 fold enrichment (6-mer frequency, TF over GST control)
- binding signal (ELF3): 1.31 fold enrichment (6-mer frequency, TF over GST control)
- binding signal (CRX): 1.17 fold enrichment (6-mer frequency, TF over GST control)
- binding signal (ETV1): 1.22 fold enrichment (6-mer frequency, TF over GST control)

Sequence: TGTTGC
- binding signal (FEV): 1.25 fold enrichment (6-mer frequency, TF over GST control)
- binding signal (ETV5): 1.35 fold enrichment (6-mer frequency, TF over GST control)
- binding signal (HSF1): 1.02 fold enrichment (6-mer frequency, TF over GST control)
- binding signal (SPIC): 1.17 fold enrichment (6-mer frequency, TF over GST control)
- binding signal (ELF4): 1.34 fold enrichment (6-mer frequency, TF over GST control)
- binding signal (ELK4): 1.37 fold enrichment (6-mer frequency, TF over GST control)
- binding signal (ETV2): 1.15 fold enrichment (6-mer frequency, TF over GST control)
- binding signal (ELF3): 1.28 fold enrichment (6-mer frequency, TF over GST control)
- binding signal (CRX): 1.08 fold enrichment (6-mer frequency, TF over GST control)
- binding signal (ETV1): 1.4 fold enrichment (6-mer frequency, TF over GST control)

Sequence: ATGTTT
- binding signal (FEV): 1.36 fold enrichment (6-mer frequency, TF over GST control)
- binding signal (ETV5): 1.4 fold enrichment (6-mer frequency, TF over GST control)
- binding signal (HSF1): 1.32 fold enrichment (6-mer frequency, TF over GST control)
- binding signal (SPIC): 1.27 fold enrichment (6-mer frequency, TF over GST control)
- binding signal (ELF4): 1.3 fold enrichment (6-mer frequency, TF over GST control)
- binding signal (ELK4): 1.37 fold enrichment (6-mer frequency, TF over GST control)
- binding signal (ETV2): 1.41 fold enrichment (6-mer frequency, TF over GST control)
- binding signal (ELF3): 1.34 fold enrichment (6-mer frequency, TF over GST control)
- binding signal (CRX): 1.26 fold enrichment (6-mer frequency, TF over GST control)
- binding signal (ETV1): 1.26 fold enrichment (6-mer frequency, TF over GST control)

Sequence: ATGCCT
- binding signal (FEV): 1.35 fold enrichment (6-mer frequency, TF over GST control)
- binding signal (ETV5): 1.41 fold enrichment (6-mer frequency, TF over GST control)
- binding signal (HSF1): 1.13 fold enrichment (6-mer frequency, TF over GST control)
- binding signal (SPIC): 1.55 fold enrichment (6-mer frequency, TF over GST control)
- binding signal (ELF4): 1.29 fold enrichment (6-mer frequency, TF over GST control)
- binding signal (ELK4): 1.49 fold enrichment (6-mer frequency, TF over GST control)
- binding signal (ETV2): 1.2 fold enrichment (6-mer frequency, TF over GST control)
- binding signal (ELF3): 1.4 fold enrichment (6-mer frequency, TF over GST control)
- binding signal (CRX): 1.28 fold enrichment (6-mer frequency, TF over GST control)
- binding signal (ETV1): 1.33 fold enrichment (6-mer frequency, TF over GST control)

Sequence: CCCGAT
- binding signal (FEV): 1.27 fold enrichment (6-mer frequency, TF over GST control)
- binding signal (ETV5): 1.2 fold enrichment (6-mer frequency, TF over GST control)
- binding signal (HSF1): 1.38 fold enrichment (6-mer frequency, TF over GST control)
- binding signal (SPIC): 1.29 fold enrichment (6-mer frequency, TF over GST control)
- binding signal (ELF4): 1.23 fold enrichment (6-mer frequency, TF over GST control)
- binding signal (ELK4): 1.11 fold enrichment (6-mer frequency, TF over GST control)
- binding signal (ETV2): 1.02 fold enrichment (6-mer frequency, TF over GST control)
- binding signal (ELF3): 1.2 fold enrichment (6-mer frequency, TF over GST control)
- binding signal (CRX): 1.37 fold enrichment (6-mer frequency, TF over GST control)
- binding signal (ETV1): 1.08 fold enrichment (6-mer frequency, TF over GST control)

Sequence: CTGGTT
- binding signal (FEV): 1.19 fold enrichment (6-mer frequency, TF over GST control)
- binding signal (ETV5): 1.36 fold enrichment (6-mer frequency, TF over GST control)
- binding signal (HSF1): 1.24 fold enrichment (6-mer frequency, TF over GST control)
- binding signal (SPIC): 1.43 fold enrichment (6-mer frequency, TF over GST control)
- binding signal (ELF4): 1.33 fold enrichment (6-mer frequency, TF over GST control)
- binding signal (ELK4): 1.46 fold enrichment (6-mer frequency, TF over GST control)
- binding signal (ETV2): 1.2 fold enrichment (6-mer frequency, TF over GST control)
- binding signal (ELF3): 1.22 fold enrichment (6-mer frequency, TF over GST control)
- binding signal (CRX): 1.22 fold enrichment (6-mer frequency, TF over GST control)
- binding signal (ETV1): 1.3 fold enrichment (6-mer frequency, TF over GST control)

Sequence: ATGTAA
- binding signal (FEV): 1.2 fold enrichment (6-mer frequency, TF over GST control)
- binding signal (ETV5): 1.24 fold enrichment (6-mer frequency, TF over GST control)
- binding signal (HSF1): 1.28 fold enrichment (6-mer frequency, TF over GST control)
- binding signal (SPIC): 1.17 fold enrichment (6-mer frequency, TF over GST control)
- binding signal (ELF4): 1.23 fold enrichment (6-mer frequency, TF over GST control)
- binding signal (ELK4): 1.28 fold enrichment (6-mer frequency, TF over GST control)
- binding signal (ETV2): 1.15 fold enrichment (6-mer frequency, TF over GST control)
- binding signal (ELF3): 1.39 fold enrichment (6-mer frequency, TF over GST control)
- binding signal (CRX): 1.41 fold enrichment (6-mer frequency, TF over GST control)
- binding signal (ETV1): 1.27 fold enrichment (6-mer frequency, TF over GST control)
